In PubChem BioAssay (NCATS):
Records with an inconclusive call do not appear. Where a call stands in place of a potency, no number is given. The source made the active and inactive calls. Calls follow the shape of the dose curve; as a rule, active = well fitted cell-killing curve with a large enough effect; inconclusive = small, poorly fitted or top-dose-only effect, or effect the other way; inactive = flat fitted curve, though single readings scatter.

Tested on: Tov112D
Assay: Primary qHTS to identify gynecologic anti-cancer compounds using libraries of approved drugs and bioactive compounds (AID 1345084); also: nearly all actives have a fitted effect of over 55% in size
Details: Gynecologic cancer cell panel viability, ATPlite luminescence, 48 h; series mostly up to 57.5 µM
Method in brief: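 48 h compound exposure at 37 C, 5% CO2; five-point qHTS. ATPlite luminescence readout of cell ATP.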

SMILES	Potency
CN1CCc2cc3c(cc2C(=O)Cc2cc4c(cc2C1)OCO4)OCO3	inactive
C=C(C)C(=O)O[C@H]1/C(C=O)=C\CC/C(CO)=C/[C@H]2OC(=O)C(=C)[C@@H]2[C@@H]1OC	inactive
O=C(CSc1nc2ccccc2c(=O)n1-c1ccccc1)Nc1ccc2c(c1)CCC2	inactive
CC1=C2C[C@@]3(C)C(CCC[C@@H]3C)C(O)C2OC1=O (some centres not stated)	inactive
C=C1/C(=C/C=C2\CCC[C@]3(C)[C@@H]([C@@H](C)OCCC(O)(CC)CC)CC[C@@H]23)C[C@@H](O)C[C@@H]1O	inactive
CC(C)(C)C1CCN(C(=O)n2ncc(C(O)(c3ccccc3)c3ccccc3)n2)CC1	inactive
CC(=O)C1=C(O)C=C2Oc3c(C(C)=O)c(O)c(C)c(O)c3[C@]2(C)C1=O	inactive
